Test results: the supplement of paper PMC10849652
The full data set covers some 8,800 targets. This sample favours those with a hit. About 0.5% of all pairs of compound and target were hits.

Legend:
Experiment in all cases: log2 fold change, soluble protein after heating vs DMSO (PISA); higher = thermal stabilisation; K562 lysate, 10 uM; active = over 0.2 and 3.5 SD of the protein, either way, in both replicates (recomputed)
nilotinib = compound: Cc1cn(-c2cc(NC(=O)c3ccc(C)c(Nc4nccc(-c5cccnc5)n4)c3)cc(C(F)(F)F)c2)cn1 [nilotinib]
Outline: (§1)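 A 30 min treatment with 10 μM compound was applied to crude K562 extract at 1 mg/mL protein in PBS pH 7.4 with 1 mM MgCl2. Heating for 3 min spanned 48°C-58°C, after which aliquots were pooled, adjusted to 0.5% NP-40 at 4°C and spun at 21,000xg for 90 min. TMTpro 16plex LC-MS/MS of the supernatant, with channel sums equalised, gave values recorded as log-two fold change in thermal stability against solvent controls, from duplicates.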

[1] = compound: Cc1nc(Nc2n[nH]c3c2CN(C(=O)N[C@H](CN(C)C)c2ccccc2)C3(C)C)c2sccc2n1
Outline: as §1

dasatinib = compound: Cc1nc(Nc2ncc(C(=O)Nc3c(C)cccc3Cl)s2)cc(N2CCN(CCO)CC2)n1 [dasatinib]
Outline: as §1

[2] = compound: Cc1ncc(-c2ccnc(Nc3ccc(S(C)(=O)=O)cc3)n2)n1C(C)C
Outline: as §1

[3] = compound: Cn1cc(-c2ccc3c(c2)CCN3C(=O)Cc2cccc(C(F)(F)F)c2)c2c(N)ncnc21
Outline: as §1

tipifarnib = compound: Cn1cncc1[C@@](N)(c1ccc(Cl)cc1)c1ccc2c(c1)c(-c1cccc(Cl)c1)cc(=O)n2C [tipifarnib]
Outline: as §1

[4] = compound: NC(=O)c1cnc(N[C@@H]2CCCC[C@@H]2N)nc1Nc1cccc(-n2nccn2)c1
Outline: as §1

quisinostat = compound: Cn1cc(CNCC2CCN(c3ncc(C(=O)NO)cn3)CC2)c2ccccc21 [quisinostat]
Outline: as §1

[5] = compound: NC(=O)Nc1cc(-c2cccc(F)c2)sc1C(=O)N[C@H]1CCCNC1
Outline: as §1

[6] = compound: NC1(c2ccc(-c3nc4ccn5c(=O)[nH]nc5c4cc3-c3ccccc3)cc2)CCC1
Outline: as §1

Measured: log2 fold change

SELENOK (UniProt Q9Y6D0)
Sequence of UniProt Q9Y6D0 (Q9Y6D0 whole entry, looked up): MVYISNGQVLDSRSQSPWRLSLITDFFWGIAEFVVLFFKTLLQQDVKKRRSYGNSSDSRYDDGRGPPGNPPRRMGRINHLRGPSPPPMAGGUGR
inactive: nilotinib -0.009 | [1] -0.032 | dasatinib 0.082 | [2] 0.064 | [3] -0.032 | tipifarnib -0.077 | [4] 0.001

RAPGEF4 (UniProt Q8WZA2)
Sequence of UniProt Q8WZA2 (Q8WZA2 whole entry, looked up): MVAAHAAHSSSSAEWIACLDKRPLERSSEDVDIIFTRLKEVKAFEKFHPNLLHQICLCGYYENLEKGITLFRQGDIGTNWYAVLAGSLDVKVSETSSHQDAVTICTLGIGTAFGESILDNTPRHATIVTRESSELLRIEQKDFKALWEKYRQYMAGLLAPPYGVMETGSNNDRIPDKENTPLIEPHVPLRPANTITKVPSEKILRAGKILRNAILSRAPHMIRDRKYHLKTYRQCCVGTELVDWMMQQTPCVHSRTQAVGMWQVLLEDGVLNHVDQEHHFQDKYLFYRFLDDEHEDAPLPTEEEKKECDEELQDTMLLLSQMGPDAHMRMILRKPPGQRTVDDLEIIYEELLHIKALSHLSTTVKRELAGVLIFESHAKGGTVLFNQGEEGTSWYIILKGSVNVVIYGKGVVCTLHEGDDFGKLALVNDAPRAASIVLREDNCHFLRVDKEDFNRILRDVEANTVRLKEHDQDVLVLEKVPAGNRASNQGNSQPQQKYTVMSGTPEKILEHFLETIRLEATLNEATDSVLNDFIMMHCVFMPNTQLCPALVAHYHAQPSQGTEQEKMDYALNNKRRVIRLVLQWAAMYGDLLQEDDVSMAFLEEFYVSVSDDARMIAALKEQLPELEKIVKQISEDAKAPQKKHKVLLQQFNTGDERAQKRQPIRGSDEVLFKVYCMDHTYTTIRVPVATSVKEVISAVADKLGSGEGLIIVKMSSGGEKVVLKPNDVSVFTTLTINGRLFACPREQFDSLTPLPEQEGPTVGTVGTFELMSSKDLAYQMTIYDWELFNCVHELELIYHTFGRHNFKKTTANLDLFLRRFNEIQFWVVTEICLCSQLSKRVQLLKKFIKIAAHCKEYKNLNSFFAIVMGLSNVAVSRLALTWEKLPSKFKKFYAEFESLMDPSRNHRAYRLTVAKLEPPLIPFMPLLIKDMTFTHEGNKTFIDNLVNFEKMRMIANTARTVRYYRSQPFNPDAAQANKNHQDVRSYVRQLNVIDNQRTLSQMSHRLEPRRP
inactive: dasatinib -0.092 | [3] -0.061 | quisinostat -0.491 | [5] 0.16 | [4] 0.064 | [6] -0.192

RTTN (UniProt Q86VV8)
Sequence of UniProt Q86VV8 (Q86VV8 whole entry, looked up): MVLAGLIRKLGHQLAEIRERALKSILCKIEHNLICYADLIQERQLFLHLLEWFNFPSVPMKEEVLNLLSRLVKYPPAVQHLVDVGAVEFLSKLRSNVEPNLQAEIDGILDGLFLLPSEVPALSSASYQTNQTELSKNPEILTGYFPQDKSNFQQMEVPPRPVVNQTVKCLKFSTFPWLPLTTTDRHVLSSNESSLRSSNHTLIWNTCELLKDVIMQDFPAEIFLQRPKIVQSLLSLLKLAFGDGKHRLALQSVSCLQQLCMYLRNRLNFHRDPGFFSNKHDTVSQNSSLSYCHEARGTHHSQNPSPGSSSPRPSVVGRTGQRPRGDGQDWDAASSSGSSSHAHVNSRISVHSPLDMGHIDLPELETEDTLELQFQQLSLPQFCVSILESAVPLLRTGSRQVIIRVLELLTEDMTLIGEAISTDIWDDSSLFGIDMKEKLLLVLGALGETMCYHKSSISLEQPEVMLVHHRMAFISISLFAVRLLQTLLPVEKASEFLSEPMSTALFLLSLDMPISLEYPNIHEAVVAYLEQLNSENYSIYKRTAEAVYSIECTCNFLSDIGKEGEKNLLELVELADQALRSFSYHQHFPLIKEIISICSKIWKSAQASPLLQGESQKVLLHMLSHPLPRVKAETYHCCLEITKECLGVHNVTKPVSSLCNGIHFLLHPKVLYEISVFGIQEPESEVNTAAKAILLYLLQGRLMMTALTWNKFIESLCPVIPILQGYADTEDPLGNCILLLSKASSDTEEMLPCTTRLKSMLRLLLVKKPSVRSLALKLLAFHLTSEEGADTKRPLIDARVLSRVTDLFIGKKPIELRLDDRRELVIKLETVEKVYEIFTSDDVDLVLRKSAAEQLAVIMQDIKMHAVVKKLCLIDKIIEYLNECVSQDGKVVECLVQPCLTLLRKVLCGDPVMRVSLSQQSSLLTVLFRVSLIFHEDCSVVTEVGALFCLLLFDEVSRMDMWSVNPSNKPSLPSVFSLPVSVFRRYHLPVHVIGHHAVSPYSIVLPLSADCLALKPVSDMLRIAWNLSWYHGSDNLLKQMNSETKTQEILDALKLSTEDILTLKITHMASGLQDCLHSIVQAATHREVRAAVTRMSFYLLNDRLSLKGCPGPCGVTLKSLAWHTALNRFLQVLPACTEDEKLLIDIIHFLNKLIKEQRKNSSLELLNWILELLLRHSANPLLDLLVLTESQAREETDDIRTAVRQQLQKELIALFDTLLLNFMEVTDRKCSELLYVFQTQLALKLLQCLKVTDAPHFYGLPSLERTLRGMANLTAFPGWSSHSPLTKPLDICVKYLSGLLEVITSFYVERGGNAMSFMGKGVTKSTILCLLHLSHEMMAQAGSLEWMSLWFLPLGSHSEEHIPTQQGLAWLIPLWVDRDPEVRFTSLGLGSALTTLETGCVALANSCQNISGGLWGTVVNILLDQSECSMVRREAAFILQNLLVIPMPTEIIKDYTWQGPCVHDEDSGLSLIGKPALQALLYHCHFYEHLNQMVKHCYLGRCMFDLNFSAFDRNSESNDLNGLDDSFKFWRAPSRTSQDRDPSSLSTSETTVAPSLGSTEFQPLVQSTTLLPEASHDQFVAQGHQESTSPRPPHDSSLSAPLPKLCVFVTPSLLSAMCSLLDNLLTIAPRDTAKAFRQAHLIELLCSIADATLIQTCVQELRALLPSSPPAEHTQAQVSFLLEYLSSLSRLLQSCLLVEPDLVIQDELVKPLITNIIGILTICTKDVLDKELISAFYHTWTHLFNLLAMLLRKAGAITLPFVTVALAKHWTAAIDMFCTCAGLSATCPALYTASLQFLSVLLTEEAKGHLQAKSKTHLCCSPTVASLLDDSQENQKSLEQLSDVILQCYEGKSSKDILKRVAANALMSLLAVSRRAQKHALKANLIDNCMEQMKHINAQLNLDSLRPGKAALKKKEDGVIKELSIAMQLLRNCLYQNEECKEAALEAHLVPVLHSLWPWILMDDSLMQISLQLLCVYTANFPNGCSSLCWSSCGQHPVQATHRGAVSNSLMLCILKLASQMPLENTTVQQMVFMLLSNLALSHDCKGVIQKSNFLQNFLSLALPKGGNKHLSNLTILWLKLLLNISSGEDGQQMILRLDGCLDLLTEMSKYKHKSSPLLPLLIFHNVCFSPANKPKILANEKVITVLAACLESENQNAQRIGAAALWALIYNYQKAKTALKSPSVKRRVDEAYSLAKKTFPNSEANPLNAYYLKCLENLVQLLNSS
inactive: nilotinib -0.102 | [1] 0.14 | dasatinib -0.086 | [2] -0.003 | [3] -0.161 | tipifarnib -0.069 | [4] -0.282 | [6] 0.216

RALGAPB isoform 3 (UniProt Q86X10)
inactive: dasatinib 0.052 | [3] -0.034

RBSN (UniProt Q9H1K0)
inactive: nilotinib -0.047 | [1] 0.057 | dasatinib -0.106 | [2] 0.034 | [3] -0.004 | quisinostat -0.04 | tipifarnib -0.036 | [5] 0.05 | [4] 0.039 | [6] 0.029

RAD54L (UniProt Q92698)
inactive: nilotinib -0.004 | [1] 0.078 | dasatinib -0.212 | [2] 0.037 | [3] -0.054 | tipifarnib 0.007 | [4] 0.015 | [6] -0.073

RBM45 (UniProt Q8IUH3)
Sequence of UniProt Q8IUH3 (Q8IUH3 whole entry, looked up): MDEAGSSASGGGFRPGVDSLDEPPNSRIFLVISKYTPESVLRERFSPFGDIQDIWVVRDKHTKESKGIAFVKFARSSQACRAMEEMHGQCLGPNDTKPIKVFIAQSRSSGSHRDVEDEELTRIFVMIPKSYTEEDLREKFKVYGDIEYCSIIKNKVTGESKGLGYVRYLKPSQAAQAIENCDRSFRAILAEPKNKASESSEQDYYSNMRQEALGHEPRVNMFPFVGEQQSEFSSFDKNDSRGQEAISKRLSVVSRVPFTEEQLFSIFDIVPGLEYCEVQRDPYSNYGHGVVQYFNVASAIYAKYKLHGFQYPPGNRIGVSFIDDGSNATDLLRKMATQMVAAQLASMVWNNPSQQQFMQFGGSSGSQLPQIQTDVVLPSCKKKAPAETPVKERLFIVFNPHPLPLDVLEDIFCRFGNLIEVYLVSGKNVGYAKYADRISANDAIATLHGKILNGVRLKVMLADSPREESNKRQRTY
inactive: nilotinib 0.051 | [1] -0.077 | [2] 0.143 | quisinostat -0.145 | tipifarnib -0.012 | [5] -0.025 | [4] 0.061

RFWD3 (UniProt Q6PCD5)
Sequence of UniProt Q6PCD5 (Q6PCD5 whole entry, looked up): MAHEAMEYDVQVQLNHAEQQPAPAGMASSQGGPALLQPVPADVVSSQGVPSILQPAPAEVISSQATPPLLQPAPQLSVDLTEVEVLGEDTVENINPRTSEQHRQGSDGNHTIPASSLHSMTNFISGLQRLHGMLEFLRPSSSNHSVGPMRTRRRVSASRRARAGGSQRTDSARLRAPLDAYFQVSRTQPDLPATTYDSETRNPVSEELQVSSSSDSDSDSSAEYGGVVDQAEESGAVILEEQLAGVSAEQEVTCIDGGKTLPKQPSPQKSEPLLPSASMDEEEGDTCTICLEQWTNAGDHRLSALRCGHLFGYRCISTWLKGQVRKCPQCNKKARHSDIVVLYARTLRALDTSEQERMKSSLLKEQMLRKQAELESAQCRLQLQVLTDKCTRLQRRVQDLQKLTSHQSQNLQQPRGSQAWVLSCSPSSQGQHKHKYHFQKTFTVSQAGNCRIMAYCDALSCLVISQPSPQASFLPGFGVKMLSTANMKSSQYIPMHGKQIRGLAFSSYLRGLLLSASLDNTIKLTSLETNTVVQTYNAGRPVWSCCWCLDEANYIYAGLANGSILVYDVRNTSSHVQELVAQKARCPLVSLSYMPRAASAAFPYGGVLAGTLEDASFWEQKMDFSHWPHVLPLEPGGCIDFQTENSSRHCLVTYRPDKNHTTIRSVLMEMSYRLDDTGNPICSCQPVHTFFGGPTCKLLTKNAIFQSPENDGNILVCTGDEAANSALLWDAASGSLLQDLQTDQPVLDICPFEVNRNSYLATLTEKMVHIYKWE
inactive: nilotinib 0.042 | [1] -0.066 | dasatinib 0.027 | [2] -0.082 | [3] 0.004 | quisinostat -0.041 | tipifarnib -0.037 | [5] 0.003 | [6] -0.053

RETSAT (UniProt Q6NUM9)
active: quisinostat -0.485
inactive: dasatinib -0.1 | [3] -0.058 | [5] 0.152 | [4] -0.005 | [6] -0.051

RMI2 (UniProt Q96E14)
Sequence of UniProt Q96E14 (Q96E14 whole entry, looked up): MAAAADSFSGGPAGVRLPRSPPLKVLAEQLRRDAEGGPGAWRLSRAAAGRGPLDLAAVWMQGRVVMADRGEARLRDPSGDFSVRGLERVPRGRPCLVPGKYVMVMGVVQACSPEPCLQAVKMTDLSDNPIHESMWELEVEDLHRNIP
inactive: dasatinib -0.049 | [3] -0.044 | quisinostat -0.051 | [5] 0.021 | [6] 0.082

SEC16A isoform 3 (UniProt O15027)
inactive: dasatinib -0.026 | [3] -0.039

RBBP7 (UniProt C9J7L0)
inactive: nilotinib -0.133 | [1] 0.046 | [2] 0.222 | tipifarnib 0.039
